This is an account of results in the supplement of paper PMC6555819.

In this test the test system is LXRa:RXRa (NR concentration 270 nM, RXRa partner concentration 90 nM). Kind of test: PBM binding z-score (relative to random genomic background probes); higher = stronger binding; sequences stand for … in GC…GCGATTGACAGCGTAGAATGAAGG
Put shortly:
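Each nuclear receptor dimer, without ligand, was incubated for 1 h on custom Agilent 4×180K protein-binding microarrays. Binding was detected with antibodies against each partner (one per run), and scanned fluorescence was regression-normalized. The binding z-scores are referenced to random human genomic background probes.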
As for CGAACGAGGTCATTGACAGGACAGTGAATAGTAA, the PBM binding z-score was 6.11. The result for TCTAGTTGGTCACGGAGGGCACACACGACGGGTA reads 0.609.

The sequence AGAATGAGGTCATTAAGATCAGGGAATTGCGGTC had a PBM binding z-score of 5.58. The result for CGCACTAGGTCATCCAGGACAGTGAATACATTGA reads 2.83.

TAGCCTAGGTCATGCGGCCCAGTATAGTGTCGGC: the PBM binding z-score was found to be 3.19. Then GATACAGGGTCAGCTACAGGCCAGAGTATGGAAA, with 2.54; and ATCGAAAGGTCGACGCGGTGAGTATACACCGTTT, with 3.4.

CCTGCTAGGTCATGGTCAGCGAATCTACAGTATG returned a PBM binding z-score of 2.19. Then GCTGCTAGGTCAACTGATGGTCACCTAAAGCTCG, with 3.3. The result for CCGACTGGGGCAAGGTCACCATAACGCACAGCCA reads 2.82. Then TCTCGGAGGACACCAAAGGTCAGAGCTCGACATC, with 4.25; and AGTCAAAGTGCATCTAGGTAACGTAAGATATGCT, with 0.188; and CCTACTGGGCCAAAAAGTTCATTGATGCCGATAA, with 1.47. For ATTTGTAGGTTACATCCGGGTCATTCAGGCTATG, the PBM binding z-score stood at 5.11. The result for CGAACTAGGTCACCCAGGACAGTGAATACATTGA reads 2.03. CGTCCGAGGTCATAGGAGGTCAGTGAAGACAGAT gave a PBM binding z-score of 7.86. Regarding CCTAGTTGTTCAGGAGGTCACACACCGGATATGA, the PBM binding z-score came out at 4.36. Then CGAACTACGTCATCCAGGACAGTGAATACATTGA, with -0.0453; and AATAAAGGGTCATCGTAGGCCAGAGTACGCACAG, with 6.44.

Sequence CGTCAAAGTCCAAGGTAACGTAACAGAAAGCAGC yielded a PBM binding z-score of -0.0963. TAGCCTAGGTCATACAGGGGCCAGTATAGAAAGC gave a PBM binding z-score of 3.34. The result for CGAACAAGGTCATTGACAGGACAGTGAATAGTAA reads 5.4.
